21 sequences from the supplement of paper PMC10681739 can be followed below.

This test addresses T1, ETS1 (UniProt P14921).
T1 sequence: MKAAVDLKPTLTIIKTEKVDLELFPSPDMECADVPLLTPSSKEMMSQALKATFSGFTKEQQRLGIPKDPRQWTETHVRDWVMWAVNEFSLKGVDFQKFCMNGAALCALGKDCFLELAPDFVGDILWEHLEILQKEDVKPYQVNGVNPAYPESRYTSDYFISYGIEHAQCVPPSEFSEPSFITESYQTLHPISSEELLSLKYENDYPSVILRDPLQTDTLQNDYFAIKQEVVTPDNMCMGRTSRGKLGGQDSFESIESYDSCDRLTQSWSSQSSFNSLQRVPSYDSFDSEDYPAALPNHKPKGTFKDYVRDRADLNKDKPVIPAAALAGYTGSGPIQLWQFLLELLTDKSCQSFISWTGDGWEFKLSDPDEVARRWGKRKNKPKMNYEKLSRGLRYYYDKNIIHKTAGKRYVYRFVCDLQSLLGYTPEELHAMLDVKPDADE
As to the kind of experiment: ETS1 binding intensity (PBM fluorescence), ETS1 alone (arbitrary fluorescence units); higher = stronger binding. To be noted: ETS1 concentration 1 nM; RUNX1 concentration 0 nM.
In turn, AATTGTCAATGGCAGGAAGCCACCACATGAAGAGAT gave an ETS1 binding intensity of 1290.
As for CTGCACAAGGAAGCGCCTGTGTTGCTGTGGGCGGAG, the figure is 472; as for TGGATGGCGGCGGATACTGCCCATGCCGCAAGGCCG, 464.
Turning to CGCCGGTCCCATATCCTTTCTGCGGGGTGAGCAGCA, the ETS1 binding intensity worked out at 465.
ATTCTGCATCCTGTGCTCTTTCCATGAGACCACAAA yielded an ETS1 binding intensity of 448.
As for GCTGCTGTAGTCGCTTCCTGCGGCCAGCCCGGGTTC, the figure is 526.
The figure for GGGCAGCATCCTGTGCCTGCTTCTCTTACCCACATC is 494; for CGCCGGACGTAGTGACGTAGCGCGCAGCCGCAGCGG it is 442.
As for GACCCATTTCCTGGCTCAGGAGCCCACAGCCCTGGG, the figure is 464.
CGACCGGAACCACTCTGAGGCGCTGCCGCAGACACC returned an ETS1 binding intensity of 533.
In the case of TCTGGGCTGACTTCCTGGCTTCGTCCCACAACTTCA, the ETS1 binding intensity stood at 668.
The figure for TAGGTTAGAATAAGAGGAAACCTCAAACCAGAACCC is 579; for ATGCAGAAGCTACAGGAAGAAGCCGCAGGCCAAGCT it is 844; for CCGAGCCGGCCTCTTCCGCCGCAAGTCCCTCCCCAA it is 548.
For the sequence GACAGGATACAAGAATTCCGCGGACTGCCGCAGTCG, the ETS1 binding intensity came to 642.
As to CGCCGTAGGAGGAAGCCGCGGCCGCAACGCTCCTGG, the ETS1 binding intensity came to 454.
As for TGGGACGAGTGGGCGGAAACAGCCGCAGGTCTCTCT, the figure is 1990; as for GGTTTTGGTAGGAAGGAAAGTGGTTTTCATAGGAAG, 588.
TGAGTCATTTCCTGGGTGGGGGCCACAAGACCAGGT showed an ETS1 binding intensity of 540.
As for AGCGGCTTCCTGCTGGGCTTTTGCACTCCCCACAAC, the figure is 510; as for CCTGTTCCGGGCTCCGTACACCCAGGCCCGCAGCTG, 550.
